# Measurements reported in PubChem BioAssay.
# Activity calls are given as the source filed them. Unless noted, how the calls were made is not given here.
# What was measured:
# [1] = anti-His antibody binders, primary screen, artefact control for SMM control protein annotation, biochemical, small-molecule microarray, 635 nm fluorescence (AID 1128); settings: anti-His Alexa647 antibody binding, higher = more signal;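 further: score merges feature fluorescence with signal-to-noise for each printed compound spot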
# [2] = tested on: Human papillomavirus type 1a E7 protein (residues 1-88); assay: HPV1a E7 small-molecule binders, primary screen, biochemical, small-molecule microarray, residues 1-88, 635 nm (AID 1129); settings: small-molecule microarray binding, fluorescence 635 nm; higher = more signal
# [3] = target: Focal adhesion kinase 1 (Homo sapiens) (UniProt Q05397); assay: small-molecule microarray binders of FAK, primary screen, biochemical, 635/667 nm fluorescence, BSA, DTT (AID 1130); settings: PTK2 binding, 635 nm fluorescence, higher = more signal;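 further: composite of spot emission at 667 nm and signal to noise over triplicate slides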
# Chain of Focal adhesion kinase 1 (Homo sapiens) (Q05397 whole entry, looked up): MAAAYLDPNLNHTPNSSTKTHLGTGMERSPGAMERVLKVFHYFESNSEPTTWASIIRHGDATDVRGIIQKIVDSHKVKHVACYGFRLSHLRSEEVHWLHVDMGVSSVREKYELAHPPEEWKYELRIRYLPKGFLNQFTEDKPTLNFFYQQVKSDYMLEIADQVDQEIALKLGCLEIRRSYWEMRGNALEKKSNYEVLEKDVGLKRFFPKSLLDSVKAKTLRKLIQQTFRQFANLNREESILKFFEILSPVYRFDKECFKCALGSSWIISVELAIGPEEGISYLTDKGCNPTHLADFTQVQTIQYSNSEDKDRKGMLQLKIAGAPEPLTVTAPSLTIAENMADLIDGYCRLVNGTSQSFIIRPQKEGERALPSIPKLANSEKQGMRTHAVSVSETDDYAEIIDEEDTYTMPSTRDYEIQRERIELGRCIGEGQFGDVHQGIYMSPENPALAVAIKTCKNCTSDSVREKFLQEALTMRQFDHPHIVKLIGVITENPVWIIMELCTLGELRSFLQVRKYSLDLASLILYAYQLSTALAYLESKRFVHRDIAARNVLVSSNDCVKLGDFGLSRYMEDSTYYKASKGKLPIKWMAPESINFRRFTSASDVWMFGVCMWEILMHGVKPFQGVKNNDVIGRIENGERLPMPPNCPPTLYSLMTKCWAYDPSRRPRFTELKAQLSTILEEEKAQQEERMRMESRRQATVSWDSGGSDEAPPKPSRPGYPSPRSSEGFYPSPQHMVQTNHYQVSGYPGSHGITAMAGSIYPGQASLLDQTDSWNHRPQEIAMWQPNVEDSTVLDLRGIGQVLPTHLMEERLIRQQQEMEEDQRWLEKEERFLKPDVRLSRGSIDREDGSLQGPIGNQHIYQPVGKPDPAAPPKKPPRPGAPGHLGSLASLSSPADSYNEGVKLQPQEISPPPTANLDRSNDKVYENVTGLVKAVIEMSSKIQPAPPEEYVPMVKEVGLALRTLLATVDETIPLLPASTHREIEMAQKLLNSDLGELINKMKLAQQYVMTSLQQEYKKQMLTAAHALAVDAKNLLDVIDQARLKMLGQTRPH
# [4] = tested on: Fibrinogen (Alexa647-labelled); assay: fibrinogen binders on compound microarrays, profiling panel, artefact control for SMM control-protein annotation, biochemical, small-molecule microarray, 635/667 nm fluorescence (AID 1131); settings: fibrinogen-A647 binding fluorescence, higher = more signal;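 further: z-score merges 667 nm fluorescence with per-spot signal-to-noise over triplicate slides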
# [5] = target: Follistatin (Homo sapiens) (UniProt P19883); assay: follistatin binders on small-molecule microarrays, primary screen, biochemical, small-molecule microarray, 635/667 nm fluorescence (AID 1132); settings: FST binding, 635 nm fluorescence, higher = more signal
# Chain of Follistatin (Homo sapiens) (P19883 whole entry, looked up): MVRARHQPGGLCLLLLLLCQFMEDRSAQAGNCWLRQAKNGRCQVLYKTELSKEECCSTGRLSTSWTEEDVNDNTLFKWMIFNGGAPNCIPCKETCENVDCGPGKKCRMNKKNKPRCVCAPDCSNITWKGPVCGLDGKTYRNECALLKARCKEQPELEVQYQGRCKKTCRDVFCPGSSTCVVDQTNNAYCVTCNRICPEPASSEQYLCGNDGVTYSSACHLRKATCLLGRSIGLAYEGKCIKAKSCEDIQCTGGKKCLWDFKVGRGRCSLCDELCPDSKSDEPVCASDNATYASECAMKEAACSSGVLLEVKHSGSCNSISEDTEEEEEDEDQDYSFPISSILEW
# [6] = target: Fibroblast growth factor 2 (Homo sapiens) (UniProt P09038); assay: FGF2 binders on small-molecule microarrays, primary screen, biochemical, small-molecule microarray, 635/667 nm fluorescence (AID 1133); settings: small-molecule microarray binding, FGF2, fluorescence 635/667; higher = more signal
# Chain of Fibroblast growth factor 2 (Homo sapiens) (P09038 whole entry, looked up): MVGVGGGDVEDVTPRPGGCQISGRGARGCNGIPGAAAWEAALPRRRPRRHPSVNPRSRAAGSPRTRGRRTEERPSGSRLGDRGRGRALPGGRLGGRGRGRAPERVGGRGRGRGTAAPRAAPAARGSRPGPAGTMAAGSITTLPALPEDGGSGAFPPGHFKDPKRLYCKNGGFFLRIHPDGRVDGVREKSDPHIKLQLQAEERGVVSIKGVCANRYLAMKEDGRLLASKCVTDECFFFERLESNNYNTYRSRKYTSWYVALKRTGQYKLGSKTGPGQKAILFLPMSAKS
# [7] = mitochondrial membrane potential change in A549 cells, profiling panel, cell-based, JC-1 fluorescence, basal, 24 h, 100 nL (AID 1138); settings: higher = more signal;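 further: A549 lung adenocarcinoma cells under basal conditions with no added stimulus; test concentration not given here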
# Lefty1 = Lefty1 binders on small-molecule microarrays, primary screen, biochemical, small-molecule microarray, 635/667 nm fluorescence (AID 1139); settings: small-molecule microarray binding, fluorescence 635/667; higher = more signal
# [8] = tested on: wheat germ agglutinin (Triticum aestivum), Alexa647-labelled; assay: wheat germ agglutinin binders on compound microarrays, profiling panel, artefact control for SMM control-protein annotation, biochemical, small-molecule microarray, 635/667 nm fluorescence (AID 1140); settings: WGA-A647 binding, 635 nm fluorescence, higher = more signal;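 further: score merges 667 nm feature emission with signal to noise over triplicate slides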
# [9] = target: Luciferin 4-monooxygenase (Photinus pyralis) (UniProt P08659); assay: firefly luciferase enzyme inhibitors, primary screen, biochemical, luminescence, purified enzyme, 2006 set (AID 1141); settings: SteadyGlo luminescence, 30 min, higher = more signal, called active from +8 up or from −8 down;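 further: cell-free assay with purified firefly luciferase at 100 ng per well in PBS; test concentration not given here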
# Chain of Luciferin 4-monooxygenase (Photinus pyralis) (P08659 whole entry, looked up): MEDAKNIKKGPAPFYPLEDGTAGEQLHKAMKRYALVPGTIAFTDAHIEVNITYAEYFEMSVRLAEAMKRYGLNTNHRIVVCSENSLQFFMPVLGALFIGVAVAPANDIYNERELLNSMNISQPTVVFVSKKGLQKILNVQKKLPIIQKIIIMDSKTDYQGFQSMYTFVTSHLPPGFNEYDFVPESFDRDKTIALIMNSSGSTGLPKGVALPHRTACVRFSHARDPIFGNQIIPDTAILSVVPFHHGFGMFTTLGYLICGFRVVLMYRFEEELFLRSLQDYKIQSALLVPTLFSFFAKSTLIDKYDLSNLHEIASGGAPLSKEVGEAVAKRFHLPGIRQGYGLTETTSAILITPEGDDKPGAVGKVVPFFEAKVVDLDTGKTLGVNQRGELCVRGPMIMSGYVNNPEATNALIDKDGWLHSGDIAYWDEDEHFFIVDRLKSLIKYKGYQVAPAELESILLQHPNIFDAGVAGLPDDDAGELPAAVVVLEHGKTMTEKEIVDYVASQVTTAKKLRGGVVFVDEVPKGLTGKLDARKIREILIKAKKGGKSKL
# [10] = tested on: Wnt5a (protein binding on small-molecule microarray); assay: Wnt5a binders on small-molecule microarray, primary screen, biophysical, 635/667 nm fluorescence (AID 1142); settings: 635 nm fluorescence, higher = more signal;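 further: fluorescence read at 667 nm with signal to noise per printed feature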
# [11] = cell viability in Huh7 cells, primary screen, cytotoxicity control for HCV replication inhibitor project, CellTiter-Glo luminescence, basal, 48 h (AID 1143); settings: Huh7 HCV replicon, higher = more signal, called active from +8 up or from −8 down;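 further: Huh7 hepatoma cells carrying a hepatitis C replication reporter with no stimulus; test concentration not given here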
# [12] = P. aeruginosa biofilm formation inhibitors, primary screen, PAO1 strain, BacTiter-Glo luminescence, LB-PBS (AID 1144); settings: 12 h, higher = more signal
# [13] = CREB reporter modulators without forskolin, primary screen, cell-based, PC12, CRE-LacZ reporter, unstimulated (AID 1145); settings: no forskolin, luminescence, 4.5 h, higher = more signal, called active from +8 up or from −8 down
# [14] = CREB reporter modulators under forskolin, primary screen, cell-based, PC12, CRE-LacZ reporter, forskolin-stimulated (AID 1146); settings: luminescence, 4.5 h, higher = more signal, called active from +8 up or from −8 down;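 further: PC12 cells with 6xCRE LacZ reporter stimulated by forskolin 10 µM; beta-galactosidase reporter signal reflecting CREB driven transcription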
# [15] = target: Streptavidin (Streptomyces avidinii) (UniProt P22629); assay: streptavidin binders on small-molecule microarray, primary screen, artefact control for SMM compound annotation, biophysical, 635/667 nm fluorescence (AID 1147); settings: streptavidin binding, higher = more signal;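 further: signal reflects streptavidin binding to arrayed compounds as a control protein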
# Chain of Streptavidin (Streptomyces avidinii) (P22629 whole entry, looked up): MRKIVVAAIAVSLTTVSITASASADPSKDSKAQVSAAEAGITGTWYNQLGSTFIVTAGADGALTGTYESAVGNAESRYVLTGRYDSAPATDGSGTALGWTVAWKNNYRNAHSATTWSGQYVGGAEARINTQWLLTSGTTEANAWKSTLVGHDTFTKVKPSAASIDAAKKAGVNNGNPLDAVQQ
# [16] = small-molecule binders of probe aInhba, primary screen, biochemical, small-molecule microarray, 635/667 nm fluorescence (AID 1148); settings: higher = more signal;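 further: score merges 667nm spot fluorescence with signal-to-noise for antibody binding to printed compounds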
# Torsin-1A (Homo sapiens) [17] = target: Torsin-1A (Homo sapiens) (UniProt O14656); assay: torsin A binders from cell lysate, primary screen, small-molecule microarray, wild-type, 635/667 nm (AID 1149); settings: COS7 hTOR1A-WT lysate, 635 nm fluorescence, higher = more signal
# Chain of Torsin-1A (Homo sapiens) (O14656 whole entry, looked up): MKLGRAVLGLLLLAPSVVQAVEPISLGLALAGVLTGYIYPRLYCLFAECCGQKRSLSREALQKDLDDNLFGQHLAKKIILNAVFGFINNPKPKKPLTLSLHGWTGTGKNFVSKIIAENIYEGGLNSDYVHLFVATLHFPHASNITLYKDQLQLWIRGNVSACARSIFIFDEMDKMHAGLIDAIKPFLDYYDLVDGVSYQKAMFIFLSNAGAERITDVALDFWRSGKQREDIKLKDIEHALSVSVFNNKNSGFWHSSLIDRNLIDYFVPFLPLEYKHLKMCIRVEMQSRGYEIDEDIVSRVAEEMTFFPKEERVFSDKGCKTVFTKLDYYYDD
# Torsin-1A (Homo sapiens) [18] = target: Torsin-1A (Homo sapiens) (UniProt O14656); assay: small-molecule binders of mutant TOR1A in lysate, primary screen, cell lysate, small-molecule microarray, COS7 lysate, 635/667 nm fluorescence (AID 1150); settings: COS7 hTOR1A mutant lysate, 635 nm fluorescence, higher = more signal;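 further: score pools 667 nm emission and signal to noise measuring lysate protein binding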
# [19] = tested on: Sonic hedgehog protein (Shh); assay: small-molecule binders of Shh protein, primary screen, biochemical, small-molecule microarray, 635/667 nm fluorescence (AID 1151); settings: small-molecule microarray binding, 635 nm fluorescence; higher = more signal;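 further: Shh protein binding to compounds spotted on small-molecule microarray slides; score combines spot fluorescence intensity with signal-to-noise across triplicate slides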
Compound,composite z-score [1],composite z-score [2],composite z-score [3],composite z-score [4],composite z-score [5],composite z-score [6],z-score [7],composite z-score (Lefty1),composite z-score [8],z-score [9],composite z-score [10],z-score [11],z-score [12],z-score [13],z-score [14],composite z-score [15],composite z-score [16],composite z-score (Torsin-1A (Homo sapiens) [17]),composite z-score (Torsin-1A (Homo sapiens) [18]),composite z-score [19]
COC(=O)[C@@]1(Cc2ccc(F)cc2)[C@H]2c3cc(C(=O)N(C)C)n(Cc4cc(F)cc5c4OCOC5)c3C[C@H]2CN1C(=O)c1ccccc1,1.06,1.19,1.5,1,1.04,-0.0284,-0.915,0.444,1.06,-0.724 (inactive),0.462,-3.74 (inactive),0.258 (inactive),0.397 (inactive),-0.201 (inactive),1.15,0.115,0.141,0.702,0.3
C=CCOC(=O)[C@H]1[C@@H]2C(=O)O[C@@H](c3ccccc3)[C@@H](c3ccccc3)N2[C@@H](c2ccc(OCCOC(=O)[C@@H]3C[C@@H]4C(=O)N[C@@H](CCCCNC(C)=O)C(=O)N4[C@@H]3c3ccc(O)cc3)cc2)[C@]12C(=O)Nc1ccc(I)cc12,1.66,1.21,0.736,0.468,1.32,1.49,-1.38,0.752,0.0621,-0.875 (inactive),0.804,-0.257 (inactive),0.272 (inactive),0.143 (inactive),0.236 (inactive),-0.139,0.225,1.25,1.15,2.21
COc1ccc(CCNC(=O)[C@@]2(Sc3ccc(C)cc3)CC(=O)N(C3Cc4ccccc4C3)[C@@H]2c2ccc(CO)cc2)cc1,1.27,1.21,1.54,0.434,1.65,2.16,0.927,1.44,0.437,0.529 (inactive),1.56,-5.12 (inactive),-0.926 (inactive),-0.698 (inactive),-0.0678 (inactive),1.03,0.507,0.285,0.811,2.07
CN1C(=O)C2C=CC(C(O)c3cccc4ccccc34)N(N3CCCCC3)C2C1=O (stereo not given),2.11,1.15,0.127,0.853,1.23,0.225,-0.0645,0.789,1.3,-0.848 (inactive),0.156,0.64 (inactive),0.32 (inactive),-0.136 (inactive),0.0556 (inactive),1.85,0.0582,0.613,0.781,0.169
CCOC(=O)[C@H]1[C@@H]2C(=O)N3CCC[C@H]3[C@H](O[Si](C(C)C)(C(C)C)C(C)C)[C@H]2C=C2CCN(S(=O)(=O)c3ccc(C)cc3)C[C@H]21,0.173,0.837,-0.268,0.938,0.727,0.143,1.8,0.672,0.255,-0.404 (inactive),0.0328,-5.75 (inactive),0.426 (inactive),0.673 (inactive),0.986 (inactive),1.03,-0.0468,0.353,0.163,1.58
COC(=O)[C@@]1(Cc2ccc(OC)cc2)[C@H]2c3cc(C(=O)N(C)C)n(CCO)c3C[C@H]2CN1C(=O)c1ccccc1,0.214,0.498,1.45,0.662,-0.603,-0.545,0.782,-1.19,0.946,2.04 (inactive),0.29,-0.0015 (inactive),0.371 (inactive),-0.182 (inactive),1.23 (inactive),1.61,0.488,0.145,1.16,-0.544
